From paper PMC7862700, “An all-to-all approach to the identification of sequence-specific readers for epigenetic DNA modifications on cytosine”

What was measured:
Assay in all cases: DAPPL (digital affinity profiling via proximity ligation, sequencing); 10 mM Tris-HCl pH 7.5, 50 mM NaCl, 1 mM DTT, 4% glycerol, room temperature, 30 min; GST-TFs on glutathione beads, 16-mer random dsDNA library, 0.1% formaldehyde crosslink after washing; high values mean tight binding
Conditions in all cases: protein: recombinant; tags: N-terminal GST; dsDNA, one strand shown
FLI1 = target: T1, FLI1 (Homo sapiens, UniProt Q01543 1-452)
T1 sequence: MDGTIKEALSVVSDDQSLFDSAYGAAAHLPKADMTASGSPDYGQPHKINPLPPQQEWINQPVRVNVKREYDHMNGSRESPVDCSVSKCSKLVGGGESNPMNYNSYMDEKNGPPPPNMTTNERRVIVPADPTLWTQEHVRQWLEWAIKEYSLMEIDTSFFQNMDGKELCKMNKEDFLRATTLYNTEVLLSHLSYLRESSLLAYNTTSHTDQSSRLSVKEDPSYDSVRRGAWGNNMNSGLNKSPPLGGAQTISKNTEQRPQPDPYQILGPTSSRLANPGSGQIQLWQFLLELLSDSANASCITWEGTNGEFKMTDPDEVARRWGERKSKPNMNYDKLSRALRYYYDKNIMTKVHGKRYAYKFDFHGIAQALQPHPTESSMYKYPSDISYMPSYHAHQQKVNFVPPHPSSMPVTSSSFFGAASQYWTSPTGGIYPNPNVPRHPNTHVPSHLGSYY
Method in brief: (§1)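 Binding signal is each hexamer's read frequency for a factor divided by its frequency in the tag-only sample. The factors were GST-fused human transcription factors from yeast, captured on glutathione beads, DNA-barcoded and pooled with that sample. Pools were incubated with 200 nmole of a random double-stranded 16-mer DNA library in Tris/NaCl/DTT/glycerol buffer at room temperature for 30 min, then washed, crosslinked with 0.1% formaldehyde, proximity-ligated with BsaI/T4 ligase (1 h, 37 °C), PCR-amplified and sequenced on an Illumina NextSeq500.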

ELK1 = target: T2, ELK1 (Homo sapiens, UniProt P19419 1-428)
T2 sequence: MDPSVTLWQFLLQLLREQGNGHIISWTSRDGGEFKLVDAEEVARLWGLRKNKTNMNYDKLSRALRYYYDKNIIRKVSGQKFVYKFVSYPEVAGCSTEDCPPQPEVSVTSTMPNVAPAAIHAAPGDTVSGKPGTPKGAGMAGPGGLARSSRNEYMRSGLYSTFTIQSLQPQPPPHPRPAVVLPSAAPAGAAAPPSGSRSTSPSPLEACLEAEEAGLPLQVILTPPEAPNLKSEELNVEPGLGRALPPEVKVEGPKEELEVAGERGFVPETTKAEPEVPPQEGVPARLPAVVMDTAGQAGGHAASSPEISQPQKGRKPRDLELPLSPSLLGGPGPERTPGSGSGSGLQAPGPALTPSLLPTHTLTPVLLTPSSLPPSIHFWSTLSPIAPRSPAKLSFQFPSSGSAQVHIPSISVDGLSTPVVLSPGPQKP
Method in brief: as §1

GABPA = target: T3, GABPA (Homo sapiens, UniProt Q06546 1-454)
T3 sequence: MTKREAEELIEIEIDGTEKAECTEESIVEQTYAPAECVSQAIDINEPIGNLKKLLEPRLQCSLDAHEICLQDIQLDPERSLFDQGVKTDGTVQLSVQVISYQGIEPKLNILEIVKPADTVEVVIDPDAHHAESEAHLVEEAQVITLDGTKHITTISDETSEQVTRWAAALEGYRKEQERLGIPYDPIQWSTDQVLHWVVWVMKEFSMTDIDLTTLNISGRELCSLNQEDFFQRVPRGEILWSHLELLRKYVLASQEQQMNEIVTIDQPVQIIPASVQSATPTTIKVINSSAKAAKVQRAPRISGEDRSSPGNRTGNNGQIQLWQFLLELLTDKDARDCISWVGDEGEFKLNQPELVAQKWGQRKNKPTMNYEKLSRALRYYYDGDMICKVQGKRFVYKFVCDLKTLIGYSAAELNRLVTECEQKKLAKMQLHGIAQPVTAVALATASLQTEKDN
Method in brief: as §1

ERG = target: T4, ERG (Homo sapiens, UniProt P11308 1-479)
T4 sequence: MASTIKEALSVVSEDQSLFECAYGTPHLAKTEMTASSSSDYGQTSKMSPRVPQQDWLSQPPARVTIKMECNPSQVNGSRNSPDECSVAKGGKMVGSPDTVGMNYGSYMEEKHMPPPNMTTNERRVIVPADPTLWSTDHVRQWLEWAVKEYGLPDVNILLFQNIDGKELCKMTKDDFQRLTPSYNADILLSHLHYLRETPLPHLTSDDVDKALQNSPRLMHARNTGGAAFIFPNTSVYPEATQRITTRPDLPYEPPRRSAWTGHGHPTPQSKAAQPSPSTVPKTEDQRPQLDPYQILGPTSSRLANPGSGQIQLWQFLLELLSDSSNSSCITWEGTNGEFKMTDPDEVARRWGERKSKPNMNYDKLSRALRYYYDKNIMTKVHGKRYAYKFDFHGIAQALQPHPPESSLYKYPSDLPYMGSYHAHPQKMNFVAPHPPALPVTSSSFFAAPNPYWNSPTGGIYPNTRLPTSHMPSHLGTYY
Method in brief: as §1

ELF1 = ELF1 (Homo sapiens, UniProt P32519 1-619)
Method in brief: as §1

EHF = target: T5, EHF (Homo sapiens, UniProt Q9NZC4 1-300)
T5 sequence: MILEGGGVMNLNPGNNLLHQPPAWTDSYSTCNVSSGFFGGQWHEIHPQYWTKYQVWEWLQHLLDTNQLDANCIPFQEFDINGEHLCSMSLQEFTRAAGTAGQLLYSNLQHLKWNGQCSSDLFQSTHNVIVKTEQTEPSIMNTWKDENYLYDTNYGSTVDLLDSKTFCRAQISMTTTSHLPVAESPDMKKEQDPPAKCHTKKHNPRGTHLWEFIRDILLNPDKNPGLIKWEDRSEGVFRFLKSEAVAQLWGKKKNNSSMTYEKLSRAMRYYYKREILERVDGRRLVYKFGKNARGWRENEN
Method in brief: as §1

SPI1 = SPI1 (Homo sapiens, UniProt P17947 1-270)
Method in brief: as §1

SPIB = SPIB (Homo sapiens, UniProt Q01892 1-262)
Method in brief: as §1

ELK3 = target: T6, ELK3 (Homo sapiens, UniProt P41970 1-407)
T6 sequence: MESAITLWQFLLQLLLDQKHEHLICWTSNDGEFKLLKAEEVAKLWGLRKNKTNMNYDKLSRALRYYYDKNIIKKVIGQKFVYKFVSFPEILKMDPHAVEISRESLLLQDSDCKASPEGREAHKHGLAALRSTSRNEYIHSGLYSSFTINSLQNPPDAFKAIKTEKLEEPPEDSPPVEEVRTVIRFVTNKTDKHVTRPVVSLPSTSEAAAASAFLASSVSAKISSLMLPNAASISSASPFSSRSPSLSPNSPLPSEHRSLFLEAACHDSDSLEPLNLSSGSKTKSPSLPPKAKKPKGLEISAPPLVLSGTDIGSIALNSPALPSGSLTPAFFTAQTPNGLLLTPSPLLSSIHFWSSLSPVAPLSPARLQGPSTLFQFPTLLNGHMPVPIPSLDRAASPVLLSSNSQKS
Method in brief: as §1

Sequence of ELF1 (P32519 whole entry): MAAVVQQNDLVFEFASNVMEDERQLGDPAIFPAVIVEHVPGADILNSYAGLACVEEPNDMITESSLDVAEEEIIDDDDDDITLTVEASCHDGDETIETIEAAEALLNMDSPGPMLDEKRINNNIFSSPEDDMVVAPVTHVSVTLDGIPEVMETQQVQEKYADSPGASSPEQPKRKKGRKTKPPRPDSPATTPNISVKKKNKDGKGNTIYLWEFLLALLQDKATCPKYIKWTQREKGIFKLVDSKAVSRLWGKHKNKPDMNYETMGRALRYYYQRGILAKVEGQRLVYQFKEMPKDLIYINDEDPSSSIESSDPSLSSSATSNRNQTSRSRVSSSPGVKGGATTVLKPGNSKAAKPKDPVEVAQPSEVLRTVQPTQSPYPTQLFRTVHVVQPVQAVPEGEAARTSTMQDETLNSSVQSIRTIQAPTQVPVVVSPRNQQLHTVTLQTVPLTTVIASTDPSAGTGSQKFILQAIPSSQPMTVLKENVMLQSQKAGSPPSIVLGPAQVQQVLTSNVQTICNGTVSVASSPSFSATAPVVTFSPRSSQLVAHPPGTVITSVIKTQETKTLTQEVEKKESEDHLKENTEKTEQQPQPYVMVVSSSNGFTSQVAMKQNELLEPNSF
Sequence of SPIB (Q01892 whole entry): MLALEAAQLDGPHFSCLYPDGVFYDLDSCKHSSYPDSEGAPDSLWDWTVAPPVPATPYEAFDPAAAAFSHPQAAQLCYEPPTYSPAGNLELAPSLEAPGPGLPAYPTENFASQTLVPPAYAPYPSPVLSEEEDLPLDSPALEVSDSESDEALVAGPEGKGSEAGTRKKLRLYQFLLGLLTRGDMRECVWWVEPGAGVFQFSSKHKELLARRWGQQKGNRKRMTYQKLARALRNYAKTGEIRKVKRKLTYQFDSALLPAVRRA

Sequence | binding signal (FLI1) | binding signal (ELK1) | binding signal (GABPA) | binding signal (ERG) | binding signal (ELF1) | binding signal (EHF) | binding signal (SPI1) | binding signal (SPIB) | binding signal (ELK3)
TCCTAC | 1.48 fold enrichment (6-mer frequency, TF over GST control) | 1.46 fold enrichment (6-mer frequency, TF over GST control) | 1.43 fold enrichment (6-mer frequency, TF over GST control) | 1.42 fold enrichment (6-mer frequency, TF over GST control) | 1.31 fold enrichment (6-mer frequency, TF over GST control) | 1.45 fold enrichment (6-mer frequency, TF over GST control) | 1.52 fold enrichment (6-mer frequency, TF over GST control) | 1.65 fold enrichment (6-mer frequency, TF over GST control) | 1.56 fold enrichment (6-mer frequency, TF over GST control)
AATCAA | 1.1 fold enrichment (6-mer frequency, TF over GST control) | 1.18 fold enrichment (6-mer frequency, TF over GST control) | 1.15 fold enrichment (6-mer frequency, TF over GST control) | 1.21 fold enrichment (6-mer frequency, TF over GST control) | 1.17 fold enrichment (6-mer frequency, TF over GST control) | 1.12 fold enrichment (6-mer frequency, TF over GST control) | 1.15 fold enrichment (6-mer frequency, TF over GST control) | 1.14 fold enrichment (6-mer frequency, TF over GST control) | 1.14 fold enrichment (6-mer frequency, TF over GST control)
TGATGG | 1.24 fold enrichment (6-mer frequency, TF over GST control) | 1.27 fold enrichment (6-mer frequency, TF over GST control) | 1.29 fold enrichment (6-mer frequency, TF over GST control) | 1.24 fold enrichment (6-mer frequency, TF over GST control) | 1.24 fold enrichment (6-mer frequency, TF over GST control) | 1.31 fold enrichment (6-mer frequency, TF over GST control) | 1.28 fold enrichment (6-mer frequency, TF over GST control) | 1.39 fold enrichment (6-mer frequency, TF over GST control) | 1.16 fold enrichment (6-mer frequency, TF over GST control)
AATACA | 1.28 fold enrichment (6-mer frequency, TF over GST control) | 1.3 fold enrichment (6-mer frequency, TF over GST control) | 1.38 fold enrichment (6-mer frequency, TF over GST control) | 1.33 fold enrichment (6-mer frequency, TF over GST control) | 1.35 fold enrichment (6-mer frequency, TF over GST control) | 1.3 fold enrichment (6-mer frequency, TF over GST control) | 1.28 fold enrichment (6-mer frequency, TF over GST control) | 1.31 fold enrichment (6-mer frequency, TF over GST control) | 1.27 fold enrichment (6-mer frequency, TF over GST control)
AAGTAT | 1.44 fold enrichment (6-mer frequency, TF over GST control) | 1.4 fold enrichment (6-mer frequency, TF over GST control) | 1.4 fold enrichment (6-mer frequency, TF over GST control) | 1.42 fold enrichment (6-mer frequency, TF over GST control) | 1.36 fold enrichment (6-mer frequency, TF over GST control) | 1.43 fold enrichment (6-mer frequency, TF over GST control) | 1.36 fold enrichment (6-mer frequency, TF over GST control) | 1.48 fold enrichment (6-mer frequency, TF over GST control) | 1.46 fold enrichment (6-mer frequency, TF over GST control)
AATGAG | 1.09 fold enrichment (6-mer frequency, TF over GST control) | 1.18 fold enrichment (6-mer frequency, TF over GST control) | 1.22 fold enrichment (6-mer frequency, TF over GST control) | 1.12 fold enrichment (6-mer frequency, TF over GST control) | 1.14 fold enrichment (6-mer frequency, TF over GST control) | 1.18 fold enrichment (6-mer frequency, TF over GST control) | 1.51 fold enrichment (6-mer frequency, TF over GST control) | 1.08 fold enrichment (6-mer frequency, TF over GST control) | 1.23 fold enrichment (6-mer frequency, TF over GST control)
TTGTAT | 1.52 fold enrichment (6-mer frequency, TF over GST control) | 1.33 fold enrichment (6-mer frequency, TF over GST control) | 1.29 fold enrichment (6-mer frequency, TF over GST control) | 1.31 fold enrichment (6-mer frequency, TF over GST control) | 1.32 fold enrichment (6-mer frequency, TF over GST control) | 1.37 fold enrichment (6-mer frequency, TF over GST control) | 1.11 fold enrichment (6-mer frequency, TF over GST control) | 1.38 fold enrichment (6-mer frequency, TF over GST control) | 1.4 fold enrichment (6-mer frequency, TF over GST control)
CAATCT | 1.24 fold enrichment (6-mer frequency, TF over GST control) | 1.18 fold enrichment (6-mer frequency, TF over GST control) | 1.18 fold enrichment (6-mer frequency, TF over GST control) | 1.13 fold enrichment (6-mer frequency, TF over GST control) | 1.22 fold enrichment (6-mer frequency, TF over GST control) | 1.17 fold enrichment (6-mer frequency, TF over GST control) | 1.26 fold enrichment (6-mer frequency, TF over GST control) | 1.23 fold enrichment (6-mer frequency, TF over GST control) | 1.14 fold enrichment (6-mer frequency, TF over GST control)
